Data on 13 compounds can be found in PubChem BioAssay (NCATS).

The structures appear in SMILES notation. Inconclusive results are not listed. Values without a mark were called inactive. The source made the active and inactive calls. Calls follow the shape of the dose curve; as a rule, active = well fitted curve in the direction sought with a large enough effect; inconclusive = small, poorly fitted or top-dose-only effect, or another doubt; inactive = no such curve, though single readings can be large; an effect the other way counts as inactive or inconclusive.

In assay [1] the test system is C33A. In words: Primary qHTS to identify gynecologic anti-cancer compounds using libraries of approved drugs and bioactive compounds (AID 1345084). Also: nearly all actives have a fitted effect of over 55% in size. Particulars: Gynecologic cancer cell panel viability, ATPlite luminescence, 48 h; series mostly up to 57.5 µM. In a few lines: (§1)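 Cytotoxicity screen measuring ATP content by luciferase luminescence. Each compound is applied at five concentrations for 48 h at 37 C with 5% CO2.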
Background: In qHTS, concentration-response curves come from the screen itself.

Assay [2] has as its system CAOV3. The assay is described as above. Particulars: Gynecologic cancer cell panel viability, ATPlite luminescence, 48 h; series mostly up to 57.5 µM. In short, it runs like this:
as §1
A general note: In ATP-based viability assays light output follows the ATP content of the culture.

In assay [3] the test system is Es-2. The assay is described as above. Particulars: Gynecologic cancer cell panel viability, ATPlite luminescence, 48 h; series mostly up to 57.5 µM. In short, it runs like this:
as §1

The test system of assay [4] is HeLa. The description is as above. As to conditions: Gynecologic cancer cell panel viability, ATPlite luminescence, 48 h; series mostly up to 57.5 µM. In a few lines: as §1
In assay [5] the test system is Hek293T. Described as above. Particulars: Gynecologic cancer cell panel viability, ATPlite luminescence, 48 h, control line for the selectivity index; series mostly up to 57.5 µM. In a few lines:
as §1

The test system of assay [6] is JEG-3. The description is as above. As to conditions: Gynecologic cancer cell panel viability, ATPlite luminescence, 48 h; series mostly up to 57.5 µM. In a few lines:
as §1

For assay [7], the system named is OV90. The description is as above. Particulars: Gynecologic cancer cell panel viability, ATPlite luminescence, 48 h; series mostly up to 57.5 µM. In short, it runs like this:
as §1

Assay [8] has as its system PA-1. The description is as above. Particulars: Gynecologic cancer cell panel viability, ATPlite luminescence, 48 h; series mostly up to 57.5 µM. In short, it runs like this: as §1
Assay [9] deals with SKOV3. The assay is described as above. Particulars: Gynecologic cancer cell panel viability, ATPlite luminescence, 48 h; series mostly up to 57.5 µM. In short, it runs like this: as §1
Assay [10] relates to Tov-21-G. The assay is described as above. Particulars: Gynecologic cancer cell panel viability, ATPlite luminescence, 48 h; series mostly up to 57.5 µM. In short, it runs like this:
as §1

Assay [11] relates to Tov112D. The assay is described as above. As to conditions: Gynecologic cancer cell panel viability, ATPlite luminescence, 48 h; series mostly up to 57.5 µM. In short, it runs like this: as §1
Assay [12] concerns CASKI. The description is as above. Particulars: Gynecologic cancer cell panel viability, ATPlite luminescence, 48 h; series mostly up to 57.5 µM. In short, it runs like this: as §1
Assay [13] in a line: Drug repurposing screens with cells derived from glioblastoma tumor samples (AID 1345199). Also: nearly all actives have a fitted effect of over 40% in size. Particulars: GBM patient neurospheres viability, ATP luminescence, 48 h. In short, it runs like this:
(§2)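 Four patient lines of CD133+ GBM neurospheres were screened at several concentrations; hits were retested in those lines plus three slower-growing GBM lines, using 48-hour treatment and ATP-based viability.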

Assay [14] deals with astro. The assay is described as above. As to conditions: viability, ATP luminescence, 48 h; series mostly up to 91.6 µM. In a few lines:
as §2
% is scaled to controls: 0 for no effect and ±100 for the full control effect; potency is read from the fitted curve at half-maximal effect.

`COc1cc2c(cc1OC)N1C(=O)C[C@]34C=CCN5CC[C@@H]2[C@@H](CC3)[C@]514`: the Potency entry in assay [1], in assay [2], in [3], in [4], in [5] and in assay [6] was “inactive” throughout. Also, the Potency entry in assay [7], in assay [8], in assay [9], in [10] and in assay [11] was “inactive” in each case.
With `COc1cc(NC(=O)Nc2cccc(CNC(=O)O[C@H]3CCOC3)c2)ccc1-c1cnco1`, the Potency entry in assay [1], in assay [2], in [6] and in assay [11] was “inactive” throughout. Moreover, the Potency is 1410 nM (active) in assay [8] and 8910 nM (active) in [10].
For the compound `COC(=O)Cc1cc2c(c([N+](=O)[O-])c1)N(C(=O)CC[C@H](N)C(=O)O)CC2`, the Potency entry in assay [1], in [2], in [3], in assay [4], in assay [5] and in [6] was “inactive” throughout. For the same compound, the Potency entry in assay [7], in assay [8], in [9], in [10] and in assay [11] was “inactive” throughout.
Turning to `CO[C@H]1C[C@@H]2CC[C@@H](C)[C@@](O)(O2)C(=O)C(=O)N2CCCC[C@H]2C(=O)O[C@H]([C@H](C)C[C@@H]2CC[C@@H](OP(C)(C)=O)[C@H](OC)C2)CC(=O)[C@H](C)/C=C(\C)[C@@H](O)[C@@H](OC)C(=O)[C@H](C)C[C@H](C)/C=C/C=C/C=C/1C`, the Potency entry in [1], in assay [2], in [3], in assay [4], in [6] and in assay [8] was “inactive” in each case. Moreover, the Potency entry in [9], in assay [10] and in assay [11] was “inactive” each time.
On to `COc1cc(O)cc(C)c1C(=O)O[C@@H]1[C@H](O)[C@@H](CO)O[C@H]1n1ccc(=O)[nH]c1=O`, for which the Potency result in assay [1], in [2], in assay [12], in assay [4], in assay [6] and in assay [7] was “inactive” in each case. The Potency entry in assay [9] and in [11] was “inactive” in each case. Also, the Potency in [8] was 3980 nM (active).
For `N#Cc1ccc(-c2cnc3[nH]cc(NC(=O)c4cccnc4)c3c2)cc1`, the Potency result in assay [1], in assay [2], in [12], in assay [5], in assay [6] and in assay [11] was “inactive” each time.
As to `CC(=O)O[C@H]1C(=O)[C@@]2(C)[C@H]([C@H](OC(=O)c3ccccc3)[C@]3(O)C[C@H](OC(=O)[C@H](O)[C@@H](NC(=O)c4ccccc4)c4ccccc4)C(C)=C1C3(C)C)[C@]1(OC(C)=O)CO[C@@H]1C[C@@H]2O`, the activity change, negative = cytotoxicity in assay [1] was -4.13% [at 11.6 µM]; in assay [2], -17.1% [at 11.6 µM]; in assay [7] it was -15.2% [at 11.6 µM]; in assay [9], 0% [at 11.6 µM]. For the same compound, the Potency was 126 nM (active) in assay [3]; 31.6 nM (active) in assay [4]; 31600 nM (active) in assay [13] (tumour line A); 100 nM (active) in assay [13] (tumour line D); 39800 nM (active) in assay [14]. For the same compound, the activity, negative = cell killing in assay [13] (at 45.9 µM (top of the series), tumour line B) was -12.5%.
On to `C/C=C1\[C@H](O[C@@H]2O[C@H](CO)[C@@H](O)[C@H](O)[C@H]2O)OC=C2C(=O)OCCc3ccc(O)c(c3)Oc3ccc(cc3)CCOC(=O)C[C@H]21`, for which the Potency entry in assay [1], in assay [2], in [3], in [4], in [5] and in [7] was “inactive” in each case. In addition, the Potency result in assay [8], in assay [10] and in assay [11] was “inactive” throughout.
Turning to `CC(C)c1cccc2c(-c3ccccc3)cc(-c3ccc(-c4ccc(C(=O)O)cc4)[nH]3)nc12`, the Potency result in [1], in assay [2], in [3], in assay [4], in assay [5] and in assay [6] was “inactive” throughout. For the same compound, the Potency result in assay [7], in [8] and in assay [9] was “inactive” each time.
Turning to `Cc1ncc(CCCN(C)C)cc1Nc1ncc2c(n1)-c1ccc(C(F)(F)F)cc1NC(=S)C2`, the Potency entry in assay [1], in assay [2], in [12], in assay [6] and in assay [10] was “inactive” throughout.
Regarding `CC1=C(COC2OC(CO)C(O)C(O)C2O)C(C(CO)C(=O)O)CC1` (stereo not drawn), the Potency entry in [1], in [12], in assay [3], in [4], in assay [5] and in assay [6] was “inactive” in each case. In addition, the Potency result in assay [7], in assay [8], in assay [9], in assay [10] and in [11] was “inactive” each time.
Regarding `CC1=CC2C(CC1OC1OC(CO)C(O)C(O)C1O)C(C)CC(=O)C2C(C)C` (stereo not drawn), the Potency entry in assay [1], in [2], in [3], in assay [4], in assay [5] and in assay [6] was “inactive” throughout. The Potency entry in assay [7], in assay [8], in assay [9], in [10] and in assay [11] was “inactive” throughout.
As to `CC1=C(/C=C/C(C)=C\C=C\C(C)=C/C(=O)O)C(C)(C)CCC1`, the Potency result in assay [1], in assay [12], in assay [3], in [4], in assay [5] and in assay [6] was “inactive” each time. Moreover, the Potency entry in assay [7], in assay [8], in assay [9], in [10] and in assay [11] was “inactive” each time.
